Where “and” joins values, the source holds several entries; their conditions need not be identical. Identical values can stand only once. Records with an inconclusive call do not appear. Some compounds were tested as several samples or in several runs, with calls that do not always agree. Calls of active or inactive are those of the source. Unless noted, calls follow the shape of the dose curve; as a rule, active = well fitted curve in the direction sought with a large enough effect; inconclusive = small, poorly fitted or top-dose-only effect, or another doubt; inactive = no such curve, though single readings can be large; an effect the other way counts as inactive or inconclusive.
How the values were obtained:
[1] = P-glycoprotein substrates identified in KB-3-1 adenocarcinoma cell line, qHTS therapeutic library screen (AID 1346986); also: nearly all actives have a fitted effect of over 60% in size;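 also: potency is read from the fitted curve at half-maximal effect; potency is for cytotoxicity meaning loss of cell viability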
Method in brief: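 Viability read by CellTiter-Glo after 72 h compound exposure in dose-response of KB-3-1 and KB-8-5-11 (P-gp-high) cells. Hits needed AC50 < 10 uM, >50% maximum response and curve class -1.1 to -2.4. Cherry-picks retested ± tariquidar, including pcDNA/MDR-19 HEK-293 pair.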

[2] = P-glycoprotein substrates identified in KB-8-5-11 adenocarcinoma cell line, qHTS therapeutic library screen (AID 1346987); also: nearly all actives have a fitted effect of over 65% in size; also: potency is read from the fitted curve at half-maximal effect
Method in brief: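 Compounds are pinned in dose-response onto KB-8-5-11 cells (500 cells/well, colchicine-free medium) and left 72 h at 37 degree C. CellTiter-Glo luminescence then yields AC50 values.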

[3] = Primary qHTS for inhibitors of nuclear receptor binding SET domain protein 2 (NSD2) in an isogenic RCH-ACV NSD2 p.E1099K mutant (9B) (AID 1645876); also: nearly all actives have a fitted effect of over 70% in size; also: potency is read from the fitted curve at half-maximal effect
[4] = Primary qHTS for inhibitors of nuclear receptor binding SET domain protein 2 (NSD2) in an RCH-ACV wild type WT cells (2C) (AID 1645877); also: nearly all actives have a fitted effect of over 70% in size; also: potency is read from the fitted curve at half-maximal effect
[5] = target: Glutathione peroxidase 1 (Homo sapiens) (UniProt P07203); experiment: Primary qHTS Assay for Inhibitors of Recombinant Selenoprotein Glutathione Peroxidase 1 (GPX1) (AID 1845191); also: nearly all actives have a fitted effect of over 65% in size; also: potency is read from the fitted curve at half-maximal effect
Method in brief: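 NADPH consumption tracked by fluorescence at 340/450 nm between t=0 and t=15 min, room temperature. Final mix: 10 nM GPX1, 100 nM glutathione reductase, 1 mM GSH, 0.5 mM NADPH, 0.5 mM cumene hydroperoxide, 0.01% BSA; 30 min compound–enzyme preincubation.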

[6] = target: Phospholipid hydroperoxide glutathione peroxidase GPX4 (Homo sapiens) (UniProt P36969); experiment: Primary qHTS Assay for Inhibitors of Recombinant Selenoprotein Glutathione Peroxidase 4 (GPX4) (AID 1845192); settings: outcome: dose series up to 50 µM unless noted; also: nearly all actives have a fitted effect of over 65% in size; as to activity change, negative = inhibition: % is scaled to controls: 0 for no effect and ±100 for the full control effect
Method in brief: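 NADPH consumption followed by fluorescence at 340/450 nm, t=0 and after 15 min at room temperature. Reaction started with cumene hydroperoxide (0.5 mM final) after 30 min compound–GPX4 preincubation; final 200 nM GPX4, 100 nM GR, 1 mM GSH, 0.5 mM NADPH.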

[7] = qHTS drug screen for cell cycle checkpoint inhibitors in PARPi-resistant BRCA-mutant ovarian cancer cell lines. (AID 1963452; calls by dose curve); settings: PEO1/OlaR viability, CellTiter-Glo luminescence, 96 h, stronger effect = lower value
Method in brief: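 PEO1, PEO4 and PEO1/OlaR ovarian cancer cells, 600 per well, exposed 96 h at 37C to a dilution series. Viability read by CellTiter-Glo luminescence, normalized to DMSO and empty wells; activity summarized as Z-AUC.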

[8] = target: Catechol O-methyltransferase (Homo sapiens) (UniProt P21964); experiment: Confirmatory Screen for Target Class Profiling of Small Molecule Inhibitors of Methyltransferases (AID 1745852; calls by dose curve; also: potency is read from the fitted curve at half-maximal effect); settings: MTase-Glo luminescence, SAH detection, recombinant enzyme; measured here: COMT max response; stronger effect = lower value
[9] = target: Guanidinoacetate N-methyltransferase (Homo sapiens) (UniProt Q14353); experiment: as above; settings: activity change, negative = inhibition: at 57.3 µM (top of the series) unless noted
[10] = target: Nicotinamide N-methyltransferase (Homo sapiens) (UniProt P40261); experiment: as above; settings: MTase-Glo luminescence, SAH detection, recombinant enzyme; measured here: NNMT max response; stronger effect = lower value
[11] = target: Phenylethanolamine N-methyltransferase (Homo sapiens) (UniProt P11086); experiment: as above; settings: MTase-Glo luminescence, SAH detection, recombinant enzyme; measured here: PNMT max response; stronger effect = lower value
[12] = target: Calcium and integrin-binding protein 1 (Homo sapiens) (UniProt Q99828); experiment: Primary qHTS for Identification of Calcium Integrin Binding Protein 1 (CIB1) Competitor (AID 1508620);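 also: GST tagged CIB1 binding a fluorescein labelled alphaIIb integrin peptide tracer; top concentration of the series differs between compounds; % is scaled to controls: 0 for no effect and ±100 for the full control effect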
Method in brief: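 CIB1-GST (1 uM final) and compound incubated 15 min at room temperature before adding FITC-alphaIIb peptide tracer (100 nM final). Competition for binding read by fluorescence polarization (ex 480, em 540) after another 15 min at room temperature.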

[13] = qHTS to identify inhibitors of the type 1 interferon - major histocompatibility complex class I in skeletal muscle: primary screen against the NCATS Mechanism Interrogation Plate v5.0 (MIPE) Libary (AID 1347411);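 also: plate controls were vehicle for no effect and reference inhibitor for full effect; nearly all actives have a fitted effect of over 65% in size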
Method in brief: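 Luminescence from CRISPR HiBit-tagged endogenous HLA-B in human myoblasts reported MHC class I level after 24 h of IFN-beta (4 ng/ml) plus compound. Compounds ran as 11-point 1:3 series, top 46 uM final.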

[14] = measured here: PEO1 parental Z-AUC

Sequence of Phospholipid hydroperoxide glutathione peroxidase GPX4 (Homo sapiens) (P36969 whole entry, looked up): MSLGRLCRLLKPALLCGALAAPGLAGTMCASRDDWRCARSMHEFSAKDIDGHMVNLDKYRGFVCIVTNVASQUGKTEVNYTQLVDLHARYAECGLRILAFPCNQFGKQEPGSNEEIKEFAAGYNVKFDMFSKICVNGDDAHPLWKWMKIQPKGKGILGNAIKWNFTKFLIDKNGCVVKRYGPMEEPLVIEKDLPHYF
Sequence of Calcium and integrin-binding protein 1 (Homo sapiens) (Q99828 whole entry, looked up): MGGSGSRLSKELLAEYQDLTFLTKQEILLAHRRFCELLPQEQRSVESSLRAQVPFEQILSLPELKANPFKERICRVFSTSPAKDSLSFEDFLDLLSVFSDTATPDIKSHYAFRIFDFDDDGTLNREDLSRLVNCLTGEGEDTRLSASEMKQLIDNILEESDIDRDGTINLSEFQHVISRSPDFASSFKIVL
Sequence of Glutathione peroxidase 1 (Homo sapiens) (P07203 whole entry, looked up): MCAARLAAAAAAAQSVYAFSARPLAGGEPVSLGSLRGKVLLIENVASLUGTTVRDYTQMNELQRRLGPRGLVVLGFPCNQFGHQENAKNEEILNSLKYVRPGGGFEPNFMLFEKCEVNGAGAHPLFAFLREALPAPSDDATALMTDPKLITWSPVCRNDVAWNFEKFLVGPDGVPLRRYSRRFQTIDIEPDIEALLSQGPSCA
Sequence of Catechol O-methyltransferase (Homo sapiens) (P21964 whole entry, looked up): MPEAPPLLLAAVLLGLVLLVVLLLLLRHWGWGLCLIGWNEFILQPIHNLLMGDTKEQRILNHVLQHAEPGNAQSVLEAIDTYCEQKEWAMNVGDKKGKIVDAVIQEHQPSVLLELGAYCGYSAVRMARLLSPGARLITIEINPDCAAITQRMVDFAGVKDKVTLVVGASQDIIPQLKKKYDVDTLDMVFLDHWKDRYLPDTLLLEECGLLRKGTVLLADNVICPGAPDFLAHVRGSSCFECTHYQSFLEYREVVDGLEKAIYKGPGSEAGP
Sequence of Nicotinamide N-methyltransferase (Homo sapiens) (P40261 whole entry, looked up): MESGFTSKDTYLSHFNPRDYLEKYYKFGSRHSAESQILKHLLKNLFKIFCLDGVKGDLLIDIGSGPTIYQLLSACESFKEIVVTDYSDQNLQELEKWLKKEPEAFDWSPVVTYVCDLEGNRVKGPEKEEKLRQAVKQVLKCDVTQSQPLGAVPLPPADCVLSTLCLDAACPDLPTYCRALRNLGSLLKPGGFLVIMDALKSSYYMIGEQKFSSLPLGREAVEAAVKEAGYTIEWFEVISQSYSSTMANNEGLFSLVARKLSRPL
Sequence of Phenylethanolamine N-methyltransferase (Homo sapiens) (P11086 whole entry, looked up): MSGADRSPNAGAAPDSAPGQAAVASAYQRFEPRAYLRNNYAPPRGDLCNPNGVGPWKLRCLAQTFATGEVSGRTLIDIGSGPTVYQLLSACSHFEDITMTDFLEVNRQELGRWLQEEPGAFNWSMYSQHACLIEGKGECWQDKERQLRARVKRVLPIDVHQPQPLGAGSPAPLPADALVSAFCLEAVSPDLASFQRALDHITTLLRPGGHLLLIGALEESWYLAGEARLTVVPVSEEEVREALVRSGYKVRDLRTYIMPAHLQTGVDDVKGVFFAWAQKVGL

CN1CCN(c2nc(C3=C(c4c[nH]c5ccccc45)C(=O)NC3=O)c3ccccc3n2)CC1
active: Potency [3] 16.4 µM and 16.6 µM | Potency [4] 14.8 µM
inactive: Potency [1] | Potency [2] | Potency [5] | Potency [6]

Cc1ccc(Cl)cc1NC(=O)c1nc[nH]c1C(=O)Nc1nc2ccccc2[nH]1
inactive: Potency [1] | Potency [2] | Potency [3] | Potency [4] | Potency [5]

C=C(C)[C@@H]1CCC2=CC(=O)C[C@@H](C)[C@]2(C)C1
inactive: Potency [1] | Potency [2] | Potency [3] | Potency [4] | Potency [5]

CN(C)CCCNc1c2ccccc2nc2c1[nH]c1ccccc12
active: Potency [1] 1.84 µM | Potency [2] 2.31 µM | Potency [3] 1.84 µM | Potency [4] 2.06 µM | Potency [5] 22.7 µM

CN[C@H]1CCN(C(=O)c2ccc(Nc3ncc(F)c(-c4cnc(C)n4C(C)C)n3)cc2)C1
active: Potency [1] 0.058 µM | Potency [2] 6.51 µM | Potency [3] 0.092 µM | Potency [4] 0.116 µM
inactive: Potency [5]

CCCCCC1CC1CC1CC1CCCCCCCC(=O)O (stereo not drawn)
inactive: Potency [1] | Potency [2] | Potency [3] | Potency [4] | Potency [5]

O=C1NCCSc2c1sc1ccc(O)cc21
active: Potency [1] 6.51 µM | Potency [2] 10.3 µM | Potency [3] 5.8 µM | Potency [4] 3.66 µM
inactive: Potency [5]

O=C(Nc1cccc(Nc2nccc(Nc3cccc(C(F)(F)F)c3)n2)c1)C1CC1
inactive: Potency [5]
active: Potency [1] 5.8 µM | Potency [2] 5.8 µM | Potency [3] 3.66 µM | Potency [4] 2.59 µM

Cc1c[nH]c(/C=C2\C(=O)Nc3ccccc32)c1CCC(=O)O
1.31: Z-AUC ([7]; measured here: PEO4 Z-AUC)
1.05: Z-AUC [7, 14]
active: Potency [3] 14.8 µM | Potency [4] 18.6 µM
inactive: Potency [1] | Potency [2] | Potency [5] | Potency [6] | Z-AUC [7] 1.24

c1nc(NCC2CCOC2)c2cc(-c3ccc4c(c3)OCO4)ccc2n1 (stereo not drawn)
inactive: Potency [1] | Potency [2] | Potency [5]
active: Potency [3] 16.4 µM | Potency [9] 42.9 µM
-29.1%: activity [10]
-39.2%: activity [8]
-63.5%: activity [11]

CC(Sc1nc2c(cnn2-c2cccc(Cl)c2)c(=O)[nH]1)C(N)=O (stereo not drawn)
inactive: Potency [1] | Potency [2] | Potency [3] | Potency [4] | Potency [5]

Cc1cc(C)c(/C=C2\C(=O)Nc3ccc(Cl)cc32)[nH]1
inactive: Potency [1] | Potency [2] | Potency [3] | Potency [4] | Potency [5]

CC(C)CN(CC(=O)N(CCCN1CCCC1=O)CC(N)=O)C(=O)CNCCc1ccccc1F
inactive: Potency [1] | Potency [2] | Potency [3] | Potency [4] | Potency [5]

CC(CCc1ccccn1)(CCc1ccccn1)C(=O)c1ccccc1
inactive: Potency [1] | Potency [2] | Potency [3] | Potency [4] | Potency [5]

O=C1OC(/C=C/c2ccccc2)=NC/1=C\c1cccnc1
inactive: Potency [1] | Potency [2] | Potency [3] | Potency [4] | Potency [5]

COC[C@H](C)Oc1cc(O[C@@H](C)Cc2ccccc2)cc(C(=O)Nc2ccc(C(=O)O)cn2)c1
inactive: Potency [1] | Potency [2] | Potency [3] | Potency [4] | Potency [5]

CSC(Cc1ccc(Cl)cc1)C(=O)Nc1ccc(Cl)cc1C(=O)O (stereo not drawn)
inactive: Potency [1] | Potency [2] | Potency [3] | Potency [4] | Potency [5]

CCCCCCCCCCCCCC#CC(=O)[C@@H]1COC(C)(C)N1C(=O)OC(C)(C)C
inactive: Potency [1] | Potency [2] | Potency [5]
active: Potency [3] 13 µM | Potency [4] 16.4 µM

Cc1cc2ncc(-c3ccccc3)nc2cc1C
inactive: Potency [1] | Potency [2] | Potency [3] | Potency [4] | Potency [5]

CN(C)CC(=O)N1CCC[C@@H](n2nc(-c3ccc(Oc4ccccc4)cc3)c3c(N)ncnc32)C1
active: Potency [1] 20.6 µM | Potency [2] 20.6 µM | Potency [3] 1.64 µM | Potency [4] 1.64 µM
inactive: Potency [5]

COc1cc(OC)c(C(=O)/C=C/c2ccccc2)c2c1C=CC(C)(C)O2
inactive: Potency [1] | Potency [5]
active: Potency [3] 16.4 µM | Potency [4] 18.4 µM

O=c1sn(-c2cccc3ccccc23)c(=O)n1Cc1ccccc1
inactive: Potency [1] | Potency [3] | Potency [6] | Z-AUC [7] 0.462
0.135: Z-AUC [7, 14]
0.0223: Z-AUC ([7]; measured here: PEO4 Z-AUC)
inactive and 7.42 µM (active): Potency [4]

Cc1ccc(NS(=O)(=O)c2cc3c(cc2F)NC(=O)CC3)cc1Cl
inactive: Potency [1] | outcome [12] | Potency [3] | Potency [4] | Potency [5]

CCCCCCCCCCCCCCCCOCCCOP(=O)(O)COC(CO)Cn1ccc(N)nc1=O (stereo not drawn)
inactive: Potency [13] | outcome [12] | Potency [5] | Potency [6] | Z-AUC [7] 0.0641
-0.397: Z-AUC ([7]; measured here: PEO4 Z-AUC)
active: Potency [1] 8.2 µM | Potency [4] 18.6 µM
-0.362: Z-AUC [7, 14]
